Source: PubChem BioAssay (EPA / NIEHS)
Activity calls are given as the source filed them. The calls were made as follows: active = hit-call score of the fitted dose curve at least 0.9, where 1 is the maximum; inactive = score below 0.9.

Key:
Conditions in all cases: mRNA level, 48 h; actives raise or lower the signal
[1] = read-out: Cytochrome P450 (CYP24A1), CYP24A1 (gene 1591); test: LTEA_HepaRG_CYP24A1: Life Technologies and Expression Analysis (LTEA) Assay for Cytochrome P450 (CYP24A1) using HepaRG (AID 2283478)
In short: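 Differentiated HepaRG cells, pre-cultured 48 h, were exposed in duplicate for 48 h in serum-free induction medium to 8 half-log concentrations (top 100 uM, 0.5% DMSO). CYP24A1 mRNA was quantified by TaqMan qRT-PCR, normalized to ACTB/GAPDH/POLR2A, fitted bidirectionally versus DMSO.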

[2] = read-out: cysteine-aspartic acid protease (CASP8), CASP8 (gene 841); test: LTEA_HepaRG_CASP8: Life Technologies and Expression Analysis (LTEA) Assay for cysteine-aspartic acid protease (CASP8) using HepaRG (AID 2283480)
In short: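 HepaRG, 48 h exposure, duplicate wells; 8 conc, half-log from 100 uM, 0.5% DMSO. Serum-free induction medium. CASP8 mRNA by TaqMan qRT-PCR, norm. ACTB/GAPDH/POLR2A; gain/loss fitted vs DMSO.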

[3] = read-out: Cytochrome P450 (CYP2B6), CYP2B6 (gene 1555); test: LTEA_HepaRG_CYP2B6: Life Technologies and Expression Analysis (LTEA) Assay for Cytochrome P450 (CYP2B6) using HepaRG (AID 2283481)
In short: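 Differentiated HepaRG cells, serum-free induction medium, exposed 48 h in duplicate to 8-point half-log concentrations from 100 uM in 0.5% DMSO. CYP2B6 mRNA by qRT-PCR, normalized to ACTB, GAPDH, POLR2A; bidirectional fit versus DMSO.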

[4] = read-out: Cytochrome P450 2C19 (Homo sapiens) (UniProt P33261); test: LTEA_HepaRG_CYP2C19: Life Technologies and Expression Analysis (LTEA) Assay for CYP2C19 using HepaRG (AID 2283482)
In short: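 Differentiated human HepaRG cells were exposed for 48 h in serum-free induction medium to 8 concentrations (top 100 uM, half-log steps, 0.5% DMSO). CYP2C19 mRNA was measured by qRT-PCR, normalized to ACTB/GAPDH/POLR2A, and fitted bidirectionally against DMSO.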

CYP2C8 (gene 1558) = test: LTEA_HepaRG_CYP2C8: Life Technologies and Expression Analysis (LTEA) Assay for CYP2C8 using HepaRG (AID 2283483)
In short: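 CYP2C8 mRNA induction or loss, by qRT-PCR normalized to ACTB/GAPDH/POLR2A, is read in HepaRG cells after 48 h treatment. Concentrations run from 100 uM down in half-log dilutions, with 0.5% DMSO as vehicle and baseline.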

CYP2C9 (gene 1559) = test: LTEA_HepaRG_CYP2C9: Life Technologies and Expression Analysis (LTEA) Assay for CYP2C9 using HepaRG (AID 2283484)
In short: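 Cells plated 48 h, switched to serum-free induction medium, then treated in duplicate for 48 h at eight concentrations (max 100 uM, 0.5% DMSO). RNA then analysed by qRT-PCR for CYP2C9; curves fitted in both directions relative to DMSO.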

CYP2E1 (gene 1571) = test: LTEA_HepaRG_CYP2E1: Life Technologies and Expression Analysis (LTEA) Assay for CYP2E1 using HepaRG (AID 2283485)
In short: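 Human liver line HepaRG, plated 48 h, then serum-free induction medium + chemical x 48 h; 8-pt CRC from 100 uM, half-log, 0.5% DMSO, n=2. Readout: CYP2E1 mRNA qRT-PCR vs ACTB/GAPDH/POLR2A; bidirectional fit vs DMSO.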

CYP4A11 (gene 1579) = test: LTEA_HepaRG_CYP4A11: Life Technologies and Expression Analysis (LTEA) Assay for CYP4A11 using HepaRG (AID 2283486)
In short: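 Differentiated HepaRG cells, serum-free induction medium, exposed 48 h in duplicate to 8-point half-log series from 100 uM in 0.5% DMSO. CYP4A11 mRNA measured by qRT-PCR, normalized to ACTB, GAPDH, POLR2A; bidirectional fit versus DMSO.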

[5] = read-out: Cytochrome P450 3A4 (Homo sapiens) (UniProt P08684); test: LTEA_HepaRG_CYP3A4: Life Technologies and Expression Analysis (LTEA) Assay for CYP3A4 using HepaRG (AID 2283487)
In short: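 Differentiated HepaRG cells, plated 48 h, then dosed 48 h in serum-free induction medium with 0.5% DMSO, 8 half-log concentrations up to 100 uM, duplicate. CYP3A4 mRNA by qRT-PCR, normalized to ACTB/GAPDH/POLR2A; bidirectional fit versus DMSO.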

[6] = read-out: Cytochrome P450 (CYP1A2), CYP1A2 (gene 1544); test: LTEA_HepaRG_CYP1A2: Life Technologies and Expression Analysis (LTEA) Assay for Cytochrome P450 (CYP1A2) using HepaRG (AID 2283479)
In short: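 Differentiated human HepaRG cells in serum-free induction medium were exposed in duplicate for 48 h to 8-point half-log concentrations up to 100 uM in 0.5% DMSO. CYP1A2 mRNA measured by qRT-PCR, normalized to ACTB, GAPDH, POLR2A; bidirectional fit vs DMSO.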

Measured: AC50

Cytochrome P450 3A4 (Homo sapiens), sequence (P08684 whole entry, looked up): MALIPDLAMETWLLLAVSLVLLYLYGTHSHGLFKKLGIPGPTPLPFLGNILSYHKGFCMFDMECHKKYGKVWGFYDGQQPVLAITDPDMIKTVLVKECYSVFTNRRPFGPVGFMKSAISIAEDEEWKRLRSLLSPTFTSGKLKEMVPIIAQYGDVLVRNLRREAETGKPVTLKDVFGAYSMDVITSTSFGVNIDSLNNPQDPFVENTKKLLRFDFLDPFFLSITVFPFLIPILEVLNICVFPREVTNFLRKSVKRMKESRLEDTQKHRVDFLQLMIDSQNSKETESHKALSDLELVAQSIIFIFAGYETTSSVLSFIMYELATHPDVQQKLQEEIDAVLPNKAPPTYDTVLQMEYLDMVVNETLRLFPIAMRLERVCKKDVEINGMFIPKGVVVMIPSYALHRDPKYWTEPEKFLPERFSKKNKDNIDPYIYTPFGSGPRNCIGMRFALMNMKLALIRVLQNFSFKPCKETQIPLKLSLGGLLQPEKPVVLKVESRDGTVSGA
Cytochrome P450 2C19 (Homo sapiens), sequence (P33261 whole entry, looked up): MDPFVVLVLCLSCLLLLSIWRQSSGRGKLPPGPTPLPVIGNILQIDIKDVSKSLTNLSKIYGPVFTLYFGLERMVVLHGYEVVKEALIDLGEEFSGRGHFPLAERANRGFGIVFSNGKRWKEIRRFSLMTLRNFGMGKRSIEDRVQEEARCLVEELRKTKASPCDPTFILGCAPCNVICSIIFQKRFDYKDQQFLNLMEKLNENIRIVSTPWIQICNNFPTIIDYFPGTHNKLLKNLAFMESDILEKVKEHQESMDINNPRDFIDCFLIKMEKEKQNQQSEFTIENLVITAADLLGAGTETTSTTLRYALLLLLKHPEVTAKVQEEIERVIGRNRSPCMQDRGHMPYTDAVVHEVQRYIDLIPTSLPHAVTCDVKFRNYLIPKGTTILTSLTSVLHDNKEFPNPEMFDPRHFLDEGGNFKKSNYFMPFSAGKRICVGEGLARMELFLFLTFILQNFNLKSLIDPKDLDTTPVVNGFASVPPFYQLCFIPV

O=C(O)Cc1cc(I)c(Oc2cc(I)c(O)c(I)c2)c(I)c1
active: [2] 56.7 µM | [3] 55.3 µM | [4] 62.7 µM | CYP2C8 (gene 1558) 61.5 µM | CYP2C9 (gene 1559) 53.8 µM | CYP2E1 (gene 1571) 6.65 µM | CYP4A11 (gene 1579) 53.2 µM | [5] 50.7 µM
inactive: [1]

OC1CCCCC1
not listed: CYP2C8 (gene 1558)
inactive: all other assays above

NC(=O)N(O)[C@@H]1C=C[C@H](Oc2cccc(Oc3ccc(F)cc3)c2)C1
inactive: [1] | [2]
active: [6] 21.2 µM | [3] 34.4 µM | [4] 76.7 µM | CYP2C8 (gene 1558) 27.3 µM | CYP2C9 (gene 1559) 58.8 µM | CYP2E1 (gene 1571) 32.1 µM | CYP4A11 (gene 1579) 30.8 µM | [5] 72.1 µM

CCCCCCCCCCCCN1CCCC1=O
not listed: [6]
inactive: all other assays above

CN1CCC[C@H]1c1cccnc1
not listed: CYP2C8 (gene 1558) | CYP2C9 (gene 1559)
inactive: all other assays above

CCc1ccc(CCOc2ccc(CC3SC(=O)NC3=O)cc2)nc1 (configuration not stated)
active: [6] 31.6 µM | [3] 92.5 µM | CYP2C8 (gene 1558) 88.4 µM | CYP2C9 (gene 1559) 77.6 µM | CYP2E1 (gene 1571) 48.5 µM | CYP4A11 (gene 1579) 85.9 µM
inactive: [1] | [2]

OCCC(F)(F)C(F)(F)C(F)(F)C(F)(F)C(F)(F)C(F)(F)C(F)(F)C(F)(F)F
not listed: [6]
inactive: all other assays above

c1ccc2c(c1)Cc1ccccc1-2
active: [3] 31.9 µM
not listed: [6]
inactive: all other assays above

CC(=O)NC1(c2cccc(F)c2)CCN(CC[C@@]2(c3ccc(Cl)c(Cl)c3)CN(c3ccccc3)C(=O)CO2)CC1
active: CYP2E1 (gene 1571) 11 µM | CYP4A11 (gene 1579) 13.1 µM | [5] 3.67 µM
inactive: all other assays above

ClC1=C(Cl)C(Cl)(Cl)C(Cl)=C1Cl
not listed: CYP2C8 (gene 1558)
inactive: all other assays above

OC1CCC(C2CCCCC2)CC1 (configuration not stated)
not listed: [6]
inactive: all other assays above

C[C@@H]1C[C@H]2[C@@H]3CCC4=CC(=O)C=C[C@]4(C)[C@@]3(F)[C@@H](O)C[C@]2(C)[C@@]1(O)C(=O)COP(=O)(O)O
active: CYP2E1 (gene 1571) 25 µM | [5] 9.66 µM
not listed: [6]
inactive: all other assays above

CC1=C(/C=C/C(C)=C/C=C/C(C)=C/C(=O)O)C(C)(C)CCC1
inactive: [2] | CYP2C8 (gene 1558) | CYP2C9 (gene 1559)
active: [1] 12.8 µM | [6] 1.75 µM | [3] 6.58 µM | [4] 27 µM | CYP2E1 (gene 1571) 20.8 µM | CYP4A11 (gene 1579) 4.34 µM

O=C(O)c1ccccc1C(c1ccc(O)cc1)c1ccc(O)cc1
active: [3] 3.65 µM
inactive: all other assays above
